This is part of a sample that, as a whole, favours compounds with a hit. Of some 83,000 tested, about 20% had one in any assay.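 Values shown are percent growth following 48 h exposure of cells in 96-well plates to a single concentration of compound; below 10 was considered active.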 Values without a mark were called inactive. The source made the active and inactive calls.
Each compound was assayed on OVCAR-4 ovarian (assay: NCI-60 one-dose screen, 48 h (100 = growth as untreated, 0 = no growth, -100 = all killed)). Details: 10 µM unless noted.
Procedure: Growth inhibition of the OVCAR-4 human tumor cell line is measured as a screen for anti-cancer activity. Cells are grown in 96 well plates and exposed to the test compound for 48 hours. Compounds are tested at a single concentration, which is 10^-5 M for most compounds. The reported endpoint is percent growth (GI% or GIPRCNT), where numbers from 0 - 100% represent growth inhibition, and numbers from -100% - 0 represent cell death. For example, a value of 40 represents 60% growth inhibition. A value of 0 means no net growth occurred over the course of the experiment. A value of -40 indicates 40% of cells at the beginning of the experiment died by the end of the experiment. A value of -100 means all cells are dead at the end of the experiment.
NCI-60 Human Tumor Cell Lines Screen was performed using the standard one-dose NCI protocol, which is described in more detail at https://dtp.cancer.gov/discovery_development/nci-60/default.htm.
Compounds with GIPRCNT values below 10 were considered active. Activity score was based on GIPRCNT using the following formula: […]
Score is 0 for GIPRCNT values of 100 or above, 50 for GIPRCNT values of 0, and 100 for GIPRCNT values of -100.

Row | SMILES | growth
1 | C=CC(=O)Nc1cccc(Oc2nc(Nc3ccc(N4CCN(C)CC4)cc3)nc3ccsc23)c1 | -63.6% (active)
2 | C[C@@H](N)c1ccc(C(=O)Nc2ccnc3[nH]ccc23)cc1 | 69.9%
3 | NC[C@@](O)(c1ccc(Cl)cc1)c1ccc(-c2cn[nH]c2)cc1 | 16.9%
4 | CCc1cnn2c(NCc3ccc[n+]([O-])c3)cc(N3CCCC[C@H]3CCO)nc12 | -9.21% (active)
5 | C=C1C(=O)O[C@H]2[C@H]1CC/C(C=Nc1c(N)cc(C(F)(F)F)cc1C(F)(F)F)=C\CC[C@@]1(C)O[C@@H]21 | -71.6% (active)
6 | COc1cc(Nc2ncc(F)c(Nc3ccc4c(n3)N(COP(=O)(O)O)C(=O)C(C)(C)O4)n2)cc(OC)c1OC | 44.1%
7 | CN1CC[C@H](c2c(O)cc(O)c3c(=O)cc(-c4ccccc4Cl)oc23)[C@H](O)C1 | 1.82% (active)
8 | COc1cc2ncnc(Nc3ccc(O)cc3)c2cc1OC | 88.1%
9 | Cc1cc2c(F)c(Oc3ncnn4cc(OC[C@@H](C)OC(=O)[C@H](C)N)c(C)c34)ccc2[nH]1 | 65.5%
10 | CO[C@H]1C[C@@H]2CC[C@@H](C)[C@@](O)(O2)C(=O)C(=O)N2CCCC[C@H]2C(=O)O[C@H]([C@H](C)C[C@@H]2CC[C@@H](OP(C)(C)=O)[C@H](OC)C2)CC(=O)[C@H](C)/C=C(\C)[C@@H](O)[C@@H](OC)C(=O)[C@H](C)C[C@H](C)\C=C/C=C/C=C/1C | 28.6%
11 | Cc1ccc(-c2nc3ccc(Cl)cn3c2NC2CCCCC2)o1 | 71%
12 | COc1ccc(F)c(F)c1C(=O)c1cnc(NC2CCN(S(C)(=O)=O)CC2)nc1N | 8.36% (active)
13 | COc1cc(N2CCC(N3CCN(C)CC3)CC2)ccc1Nc1ncnc(Nc2ccccc2S(=O)(=O)C(C)C)n1 | 113%
14 | CCc1nc(C(N)=O)c(Nc2ccc(N3CCC(N4CCN(C)CC4)CC3)c(OC)c2)nc1NC1CCOCC1 | 81.2%
15 | COc1cc2nccc(Oc3ccc(NC(=O)C4(C(=O)Nc5ccc(F)cc5)CC4)cc3)c2cc1OC | 26.3%
16 | NS(=O)(=O)c1ccc(CCN2C(=O)/C(=C\c3ccc(Cl)cc3)C=C2c2ccc3ccccc3c2)cc1 | 95.3%
17 | COc1ccc(C(=O)c2cc(OC)c(OC)c(OC)c2)cc1/C=C/C(=O)c1ccc(F)cc1 | 77.8%
18 | COc1cc2c(Oc3ccc(NC(=O)C4(C(=O)Nc5ccc(F)cc5)CC4)cc3F)ccnc2cc1OCCCN1CCOCC1 | 32.1%
19 | CC(C)c1ccc(/C=N/Nc2nc3ccccc3s2)cc1 | 81.4%
20 | COc1ccc(/C(C)=C(\c2ccc(Cl)cc2)c2ccc(OCCN3CCCCCC3)cc2)cc1 | 56.4%

Row | SMILES | growth
21 | c1cc[n+](Cc2c3ccccc3cc3c2ccc2ccccc23)cc1 | 34.4%
22 | CCCCN1CCCC[C@@H]1C(=O)N[C@H](C(=O)N(C)[C@H](CCc1nc(C(=O)N[C@@H](Cc2ccccc2)C[C@H](C)C(=O)OC)cs1)C(C)C)C(C)C | 61.3%
23 | Cc1nc(NC(=O)N2CCC[C@H]2C(N)=O)sc1-c1ccnc(C(C)(C)C(F)(F)F)c1 | 72%
24 | CC(C)=CCc1cc2c(cc1O)C1=C(C(=O)C3=C(C1=O)S(=O)(=O)CCN3)C(C=C(C)C)O2 (stereo not given) | -98.2% (active)
25 | COC(=O)[C@H](C)NC(=O)[C@@H](OC)[C@@H]1Cc2cc3cc(OC4CC(OC5CC(O)C(O)C(C)O5)C(O)C(C)O4)c(C)c(O)c3c(O)c2C(=O)[C@H]1OC1CC(OC2CC(OC3CC(C)(O)C(O)C(C)O3)C(O)C(C)O2)C(O)C(C)O1 (stereo not given in full) | 0.165% (active)
26 | CC1(O)CCC(Nc2cc(-c3ccc(C(F)(F)F)cc3)c(C#N)c3nc4ccccc4n23)CC1 (stereo not given) | 55.2%
27 | COc1cc2nccc(Oc3ccc(NC(=O)Nc4cc(C)on4)c(Cl)c3)c2cc1OC | 31.1%
28 | CC(C)(C)c1nc(-c2cccc(NS(=O)(=O)c3c(F)cccc3F)c2F)c(-c2ccnc(N)n2)s1 | 114%
29 | CCCCn1c(C)nc2cc(Nc3nc(N4CCCCC4)nc4nc[nH]c34)ccc21 | 19%
30 | CO[C@H](C(=O)N[C@@H](CCCCNC(=O)OCc1ccccc1)C(=O)OC(C)(C)C)[C@@H]1Cc2cc3cc(OC4CC(OC5CC(O)C(O)C(C)O5)C(O)C(C)O4)c(C)c(O)c3c(O)c2C(=O)[C@H]1OC1CC(OC2CC(OC3CC(C)(O)C(O)C(C)O3)C(O)C(C)O2)C(O)C(C)O1 (stereo not given in full) | 43.1%
31 | O=c1[nH]c(N2CCOCC2)nc2scc(-c3ccccc3)c12 | 101%
32 | Cc1cc(Nc2ncnc3ccc(NC4=NC(C)(C)CO4)cc23)ccc1Oc1ccn2ncnc2c1 | 44.2%
33 | CNC(=O)c1nn(C)c2c1C(C)(C)Cc1cnc(Nc3ccc(N4CCN(C)CC4)cc3)nc1-2 | 12.9%
34 | Cn1c(=O)c(F)c(Nc2ccc(I)cc2F)c2c(=O)n(C[C@@H](O)CO)cnc21 | 55.8%
35 | CCc1ccc(/C=C/c2ccc(O)c3ncccc23)[n+](C)c1 | 35.9%
36 | O=C(CNc1nc2ccccc2s1)Nc1ccc(-c2nc3ccccc3s2)cc1 | 102%
37 | CC[C@H](CO)Nc1nc(NCc2ccccc2)c2ncn(C(C)C)c2n1 | 73.2%
38 | NC1=Nc2ccccc2N(O)N1 | 99.8%
39 | COCCN1CCN(Cc2ccc(-c3n[nH]c4c3C(=O)c3c(NC(=O)NN5CCOCC5)cccc3-4)cc2)CC1 | -0.503% (active)
40 | O=C(c1ccc(F)c(F)c1Nc1ccc(I)cc1F)N1CC(O)([C@@H]2CCCCN2)C1 | 27.8%
